The full list was thinned out, with hits kept by preference.
Pf Dd2 inh: blocks in vitro growth of P. falciparum Dd2; Potency, µM (doses to about 28.9 µM), for inactives: at the top dose activity, negative = inhibition, actives largely listed as inhibitors; hit rate 4.3% among 120,000; P. falciparum Dd2 growth, SYBR Green, 72 h; active means well fitted inhibition curve with a large enough effect;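 further: plate controls were DMSO vehicle for no effect and reference drug for full effect; nearly all actives have a fitted effect of over 65% in size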
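Readout: SYBR Green fluorescence, 485 nm excitation, 535 nm emission, after ~16 h lysis at 37C. Before that, Dd2-infected red cells (2.5% hematocrit) grew 72 h with compound, 29 uM top final concentration.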
The depositor's hits bear a star; i = inactive; [ ] = dose if it differs, or a comment. Potency means the concentration at half of the fitted maximal effect.

SMILES	Pf Dd2 inh
Cc1nn(CCC#N)c(C)c1[C@@H]1C=C[C@@H](NC(=O)Nc2ccccc2)C1	-16%[44.1 µM]
COCC(=O)N[C@H]1C[C@@H](CO)N(Cc2ccccn2)C1	59%
CC(CCc1ccccc1)NC(=O)Cn1ccn2nc3c(c2c1=O)CCCC3 (stereo not drawn)	-18%
Cc1ccc(Cn2c(CN3CCCC(O)(CO)C3)nc3ccccc32)cc1 (stereo not drawn)	-11%
CSc1ccc(CCNC(=O)c2ccc(-n3c(C)cc4c3CCC(C)C4)cc2)cc1 (stereo not drawn)	42%[5.79 µM]
CC(C)CC(=O)N1CCN(C(=O)N2CC3CC(C2)[C@H]2CCCC(=O)N2C3)CC1 (stereo partly drawn)	11%
O=C(N[C@@H]1COCC[C@@H]1OCc1ccccc1)c1n[nH]c2c1COCC2	-6%
CCc1ccc(NC(=O)CC2C(=O)N(c3ccc(C)cc3)C(=O)N2CCc2ccncc2)cc1 (stereo not drawn)	6.3µM*
NCCc1cccc(CN2CCC(Oc3cccc(F)c3)CC2)c1	10µM*
CCCN(C(=O)c1cc2c(=O)[nH]c3ccc(C)cc3c2s1)c1ccc(CC)cc1	-14%
O=C(C1CC(=O)N(C2CCCC2)C1)N1CCN(c2ccc(Cl)cn2)CC1 (stereo not drawn)	12%
Cc1cc(-n2c(C)nc3ccccc3c2=O)ccc1NC(=O)c1cccc([N+](=O)[O-])c1	8.9µM*
CC(NC(=O)C1CCN(C(=O)c2ncn3c2COC(c2ccccc2)C3)CC1)c1ccc(F)cc1 (stereo not drawn)	i
Cc1ccc(C(=O)N2CCC(Oc3ccccc3-c3nc(-c4ccncc4)no3)C2)cn1 (stereo not drawn)	i
CN(C)c1cccc(Oc2nnnn2[C@H]2CO[C@H]3[C@@H]2OC[C@@H]3NC(=O)CC(C)(C)CC(=O)O)c1	0%
CCCNc1cc(N2CCC(CCC(=O)NCC3CC3)CC2)ncn1	i
Cn1c(CCNC(=O)CN2CC3CC(C2)[C@H]2CCCC(=O)N2C3)nc2ccccc21 (stereo partly drawn)	-30%
O=C(Cc1ccc(F)cc1)N1CCC(c2nn(-c3ccc(Cl)cc3)c(=O)[nH]2)CC1	i
O=C(c1cccnc1)N1CC2CC(C1)[C@H]1CCCC(=O)N1C2 (stereo partly drawn)	4%
Cc1c(CC(=O)NC(C)C2CC2)c2c(n1Cc1ccccc1F)CCCC2=O (stereo not drawn)	10µM*
CNC(=O)[C@@H]1CN(C(=O)c2ccc(Br)cc2F)C[C@H]1CO	12%
c1coc(-c2nc3ccncc3[nH]2)c1	-24%[44.1 µM]
CCc1nc2c(c(-c3ccc(O)cc3)n1)CCN(Cc1cccnc1)CC2	i
CCO[C@H]1C[C@@H](O)C12CCN(c1ccnc(OC)c1C#N)CC2	-29%
Cc1ccc2oc3c(c(=O)c2c1)C(c1ccc(O)cc1)N(CCCN(C)C)C3=O (stereo not drawn)	27%
SMILES	Pf Dd2 inh
CC(C)CCC(=O)N1C[C@@H](CO)[C@H](c2nc(-c3ccncc3)no2)C1	12%
CNc1ccc(-c2noc([C@@H]3CCCN3Cc3cccnc3)n2)cn1	i
COc1ccc(CNC(=O)c2cc(Nc3ccc(OC)cc3OC)nc3ccccc23)cc1	8%
CN(C)[C@@H]1[C@@H](NC(=O)Cc2noc3ccccc23)[C@H]2CCO[C@H]21	-21%
CCc1nc(-c2c3n(c(=O)n(CC(N)=O)c2=O)CCCCC3)no1	25%
Cc1ccc(CN2C(=O)[C@@H]3C[C@@H](O)CN3C3(CN(CCC(C)C)C3)C2=O)o1	11µM*
CCOC(=O)c1c(NC(=O)COc2ccc(OC)cc2)sc(C(=O)N(CC)CC)c1C	11µM*
Cn1cc(CN2CCCC23CCN(c2ccc(C(F)(F)F)cn2)CC3)cc1C#N	5µM*
COc1cccc(CNC(=O)c2ccc3c(c2)c(C)c(C)n3Cc2ccccc2)c1	1%
Cc1nc(CN2Cc3nc(-c4cnn(Cc5ccccc5)c4)ccc3OCC2=O)cs1	10µM*
CCOC(=O)c1c(C)sc(-c2c(-c3ccc(OC)c(F)c3)[nH]c3c2c(=O)[nH]c(=O)n3C)c1O	428%[5.79 µM]
CCC(=O)Nc1ccccc1-c1nc2ccccc2n(CC(=O)Nc2ccccc2OC)c1=O	3%
N#Cc1cccnc1N1CCN(Cc2ccc(F)c(F)c2)C(CCO)C1 (stereo not drawn)	-11%
CC(=O)Nc1ccc(NC(=O)c2ccc3c(c2)CCN3S(=O)(=O)c2ccc(C)cc2)cc1	19%
O=C(NCc1cccc(Cl)c1)c1noc(-c2ccc3c(c2)OCO3)n1	16%
COc1ccc(CN2CCC3(C2)C(=NC2CCCCC2)NC(=O)N3c2cccc(OC)c2)cc1 (stereo not drawn)	2.8µM*
COCCOC1CCOC2(CCN(C(=O)c3ccccn3)CC2)C1 (stereo not drawn)	13%
Cc1nn(CCC#N)c(C)c1[C@@H]1C=C[C@@H](NC(=O)Nc2ccc(Cl)cc2)C1	i
NCc1cccc(-c2cccc(Cl)c2)c1	13µM*
CNC(=O)C1CCN(C(=O)N2CC(C)Oc3ccc(C)cc32)CC1 (stereo not drawn)	-7%
CC(Sc1cn(CCNC(=O)c2ccccc2F)c2ccccc12)c1ccccc1 (stereo not drawn)	-20%
c1ncnc(NCC2(N3CCOCC3)CCCCCC2)n1	-14%
O=C(c1ccc(F)cc1)N1CCC(n2c(=O)[nH]c3ccccc32)CC1	-18%[44.1 µM]
COc1cccc(-c2cc3c(=O)n(CCNC(=O)c4ccc(Cl)cc4)ccn3n2)c1	12%
Fc1cccc(-n2cc(CN3CCCC4(CCOC4)C3)cn2)c1 (stereo not drawn)	-14%
SMILES	Pf Dd2 inh
CCN(CC)c1ccc(CN(C(=O)Cc2coc3ccc(C)cc23)C2CCS(=O)(=O)C2)cc1 (stereo not drawn)	13µM*
CC1CCN(CCCNC(=O)CN2C(=O)CSc3ccc(S(=O)(=O)N4CCC(C)CC4)cc32)CC1	8.9µM*
COc1ccc(CCN2CC(NCc3ccc(-n4cccn4)cc3)CC2=O)cc1 (stereo not drawn)	-24%
O=C(Nc1ccc2c(N3CCCCC3)ncnc2c1)c1ccccc1C(F)(F)F	11µM*
COc1cccc(C(=O)Nc2ccc(S(=O)(=O)N(Cc3ccccc3)c3ccccc3)cc2)c1	48%
O=C(Cn1cc(C(=O)c2ccco2)c2ccccc21)Nc1ccc(Br)cc1	-15%
Cc1ccc(Cl)cc1Nc1nn2c(=O)c3ccc(C(=O)NC4CCC(C)CC4)cc3nc2s1 (stereo not drawn)	-9%
CCC(=O)N1CCc2c(C(=O)Nc3ccc(OC)c(OC)c3)cccc21	-11%
COc1cccc(CCC2CCCN(C(=O)C3CCCC3)C2)c1 (stereo not drawn)	i
CC(C)N1C[C@H](O)C[C@H]1c1nnc2n1CCN(C(=O)C1CCC1)CC2	-9%
O=C1CC2(CCN(CC3CCCCC3)CC2)Oc2cc(Cl)ccc21	1.4µM*
CC(C)c1cccc(NC(=O)CN2C(=O)C(c3ccccc3)=NC2(C)C)c1	-15%
O=C(c1ccc(Cl)nc1)N1CCn2c(nn(-c3ccc(F)cc3)c2=O)C1	-10%
COC(=O)[C@@H]1Cc2ncn(Cc3ccccc3)c2CN1C(=O)COc1ccccc1	i
O=C(c1cn(CC2CCCO2)nn1)N1CCN(c2cccc(C(F)(F)F)c2)CC1 (stereo not drawn)	-21%
CN1[C@@H](CCC(=O)NCc2ccccc2)CNC(=O)[C@@H]2[C@H]1CCN2C1CCOCC1	20%[44.1 µM]
CCOc1ccccc1NC(=O)Cn1c(N2CCCCC2)nc(C)c(C)c1=O	-18%
CCOC(=O)c1[nH]c2c(c1Cc1ccccc1)C(=O)CC(c1ccc(Cl)cc1)C2 (stereo not drawn)	10µM*
CS(=O)(=O)c1ccc(O[C@H]2COCCN(Cc3ccc(-c4ccccc4)cc3)C2)cc1	i
Cc1ccc(Nc2nnc(-c3ccc(C)c(S(=O)(=O)N4CCOCC4)c3)c3ccccc23)c(C)c1	7.9µM*
COc1cccc(CN2CCNc3cnc(-c4ccccc4)cc3C2)c1	-3%[44.1 µM]
Cc1noc(-c2cn(C3CCN(C(=O)c4ccccc4)CC3)nn2)n1	7%
O=C(c1ccccc1F)N1CCC2(CC1)COc1ccccc1CN2	1.1µM*
Cc1noc(C)c1CC(=O)N1CCC(CCOc2ccccc2F)C1 (stereo not drawn)	-15%
Cc1ccc(-n2nc(C)c([C@@H]3C=C[C@@H](NCc4ccc(N(C)C)cc4)C3)c2C)cc1Cl	-42%[44.1 µM]
CC(C)c1nnc(NC(=O)CC[C@H]2NC(=O)c3ccccc3NC2=O)s1	-21%

Source: PubChem
